Compound activity as filed in PubChem BioAssay.
ELG1 repair inh = inhibitors of ELG1-dependent DNA repair in HEK293T cells | HEK293T ELG1-luciferase reporter, luminescence, 16 h; DNA damage induced by 5-fluorouridine | Potency, µM (series often up to 46.1 µM), for the others: top-dose activity change, negative = inhibition, hits mostly inhibitors | 330,000 compounds, 2.3% hits | AID 504467; also: % is scaled to controls: 0 for no effect and ±100 for the full control effect; nearly all actives have a fitted effect of over 55% in size
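In this reporter screen, reduction of luminescence relative to DMSO vehicle indicated activity. Compounds and 5-fluorouridine were added together to 2,000 cells per well, incubated for 16 hr at 37 °C, then developed with ONE-Glo.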
NPC1 prom act = activators of NPC1 promoter; Huh7 NPC1 promoter luciferase reporter, 24 h; Potency, µM (doses to about 9.22 µM), for inactives: at the highest dose activation, most hits filed as activators; 320,000 compounds, 2.4% hits; also: % of control where 0% means no effect; nearly all actives have a fitted effect of over 60% in size
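Quantitative HTS used a cell-based reporter: Huh7 cells stably bearing the NPC1 promoter upstream of luciferase were treated with compounds for 24 h, and promoter activation was read as luminescence.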
Rab9 prom act = activators of Rab9 promoter; 320,000 compounds, 2.8% hits; Huh7 Rab9 promoter-luciferase reporter, luminescence, 24 h; Potency, µM (doses to about 9.22 µM), for the others: top-dose activation, negative = inhibition, usual class: activators; also: % of control where 0% means no effect; nearly all actives have a fitted effect of over 60% in size
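Luminescence read-out: Huh7 cells stably expressing Rab9-luciferase, treated 24 h with compound at 37 °C, then lysed with luciferase reagent for 10 min at ambient before reading.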
SMN2 splice up = increases expression of the SMN2 splice variant; 210,000 compounds, 2.8% hits; AID 1458; Potency, µM (highest dose often 46.1 µM), inactives show at the highest dose activity change, positive = activation, usual class: activators; HEK293 SMN2-luciferase splicing reporter, luminescence, 30-36 h; also: % of control where 0% means no effect; nearly all actives have a fitted effect of over 55% in size
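HEK293 cells carry an SMN2 minigene-luciferase reporter in which exon 7 inclusion puts luciferase in frame. Cells were seeded at 2000 cells/well, attached for 10-12 hours, then exposed to compounds for 30-36 hours at 37C before ONE-Glo luminescence.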
FLuc counter = counter-screen for miR-21 project: firefly luciferase inhibitors or activators; P08659; purified FLuc, Km substrates, luminescence inhibition; Potency, µM (top dose mostly 57.5 µM), for inactives: at the highest dose activity change, negative = inhibition, most hits filed as inhibitors; 360,000 compounds, 6.9% hits; AID 588342;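 also: plate controls were vehicle for no effect and reference inhibitor for full effect; nearly all actives have a fitted effect of over 55% in size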
Target sequence (P08659 whole entry, looked up): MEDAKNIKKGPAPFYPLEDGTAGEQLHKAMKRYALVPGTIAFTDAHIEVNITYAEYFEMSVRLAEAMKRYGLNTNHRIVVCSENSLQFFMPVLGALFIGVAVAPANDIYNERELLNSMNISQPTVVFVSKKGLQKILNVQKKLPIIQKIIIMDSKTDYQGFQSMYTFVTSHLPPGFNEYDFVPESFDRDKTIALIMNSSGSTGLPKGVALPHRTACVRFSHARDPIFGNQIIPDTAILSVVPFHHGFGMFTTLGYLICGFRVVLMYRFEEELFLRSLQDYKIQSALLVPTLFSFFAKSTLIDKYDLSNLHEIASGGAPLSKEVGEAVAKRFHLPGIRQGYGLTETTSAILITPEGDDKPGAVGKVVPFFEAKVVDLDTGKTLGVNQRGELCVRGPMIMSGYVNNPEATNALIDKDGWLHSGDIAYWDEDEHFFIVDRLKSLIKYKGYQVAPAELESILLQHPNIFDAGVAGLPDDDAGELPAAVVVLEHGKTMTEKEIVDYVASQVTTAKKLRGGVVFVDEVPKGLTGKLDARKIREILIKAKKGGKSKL
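Purified P. pyralis luciferase, 10 nM final, with Km-level 10 uM D-luciferin and 10 uM ATP in 50 mM Tris acetate pH 7.5, 10 mM Mg acetate, 0.01% Tween-20, 0.05% BSA; 6-point qHTS titration about 60 µM downward; luminescence read.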
ELG1 genotoxic = induces genotoxicity in HEK293T cells with luciferase-tagged ELG1; HEK293T ELG1-luciferase reporter, luminescence, 16 h; AID 504466; Potency, µM (doses to about 46 µM), without a hit: top-dose activity change, positive = activation, hits mostly activators; 330,000 compounds, 1.3% hits; also: % of control where 0% means no effect; nearly all actives have a fitted effect of over 60% in size
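Genotoxicity was scored as increased ELG1-luciferase reporter signal, measured by ONE-Glo luminescence (30 min, room temperature). Compound or vehicle exposure of the HEK293T reporter cells lasted 16 hr at 37°C.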
Starred values were filed as active, the others as inactive; ? = inconclusive; . = no result shown; ! = not active in a repeat; [ ] = remark or other dose. A selection: hits, their analogues and other compounds. The true share with any hit is near 9.4%. Calls follow the shape of the dose curve; as a rule, active = well fitted curve in the direction sought with a large enough effect; inconclusive = small, poorly fitted or top-dose-only effect, or another doubt; inactive = no such curve, though single readings can be large; an effect the other way counts as inactive or inconclusive. Potency is read from the fitted curve at half-maximal effect.

SMILES	ELG1 repair inh	NPC1 prom act	Rab9 prom act	SMN2 splice up	FLuc counter	ELG1 genotoxic
CCOC(=O)COc1ccc(Br)cc1/C=C1\SC(N)=NC1=O	5%	0%	7%	.	0%	3%
Cc1ccc(C(=O)Nc2sc3c(c2C(=O)O)CCC(C)C3)o1 (centres undefined)	?	.	.	.	.	1%
CCOC(=O)c1ccc2nc3c(cc2c1)CCS3	?	?	19%	11%	19µM*	?
COc1cc(C(=O)OC2CC[C@]3(C)C4CCC5[C@]6(O)CC(O)[C@]7(O)C(CN8CC(C)CCC8[C@]7(C)O)[C@]6(O)C[C@@]53O[C@]24O)cc(OC)c1OC (some centres undefined)	.	.	.	-9%	.	.
CCOC(=O)N1CCC(NC(=O)c2ccc3c(c2)N(Cc2cc(C)ccc2C)C(=O)c2ccccc2S3=O)CC1 (centres undefined)	.	.	.	-19%	-1%	.
CCOCCn1cnc2sc(C(=O)Nc3nc(C)c(C(=O)OCC)s3)c(C)c2c1=O	13%	-9%	2%	-12%	2.4µM*	12%
O=C(CSc1nc(=O)n2ccccc2n1)NCc1ccccc1Cl	16%	-3%	-7%	.	2%	2%
O=C(CCc1nc2cccnc2n1Cc1cccs1)Nc1cccc(Cl)c1	.	.	.	-9%	-11%	.
O=C(NNC(=O)c1ccccc1Cl)c1ccncc1	?	-2%	-7%	-2%	-9%	0%
COc1ccc(Br)c(/C=N/NC(=O)COc2ccc(-c3ccccc3)cc2)c1	.	.	.	-8%	?	.
C/C(=N\NC(=O)c1ccccc1O)c1ccc(NC(=O)c2ccccc2)cc1	?	?	?	.	21µM*	17%
Cc1c(-c2ccc(Br)cc2)nc2ccccn12	?	3.2µM*	2.5µM*	.	2.4µM*	?
Cc1cc(C(=O)NCCC2=CCCCC2)c(C)o1	?	1µM*	10µM*	11µM*	?	?
O=C(CSc1ccccc1)Nc1ccc2c(c1)OCO2	?	?	?	.	17µM*	?
CCOCCOCC	.	.	.	11%	.	.
Cc1cc(C)c(S(=O)(=O)OC[C@H]2C=CC[C@@H](CCC[C@H]3O[C@H](C(=O)OC(C)C)CC[C@@H]3C)O2)c(C)c1	.	.	.	12%	.	.
CCN(C(=O)CSc1nc2ccccc2n1CC(=O)Nc1ccccc1C)c1ccccc1	.	.	.	.	3%	.
COc1ccccc1NC(=O)CSc1ccc(-c2ccc(-n3cccn3)cc2)nn1	-8%	13%	13%	.	1.5µM*	0%
CCOc1ccc(CNC(=O)c2cccc(NC(=O)N3CCSc4ncccc43)c2)cc1OC	.	.	.	.	-3%	.
O=C(Nc1nc2c(F)cccc2s1)c1ccc([N+](=O)[O-])o1	?	4µM*	?	.	?	2%
CCn1c(C(=O)Nc2ccccc2C(=O)OC)cc2sc(Cl)cc21	.	.	.	-9%	3%	.
Cc1cccc(OCCCCn2nnc3sc4c(c3c2=O)CCC(C)C4)c1 (centres undefined)	.	.	.	4%	1%	.
Cc1sc(NC(=O)CCCC(=O)O)c(C(N)=O)c1-c1ccccc1	?	16%	4%	-1%	0.76µM*	?
Cc1ccnn1CC(=O)N/N=C/c1cccs1	9%	0%	-6%	6%	0%	-1%
CN(C)c1ccc(N=Nc2cccc(F)c2)cc1	?	2µM*	3.5µM*	.	0.24µM*	0.65µM*
SMILES	ELG1 repair inh	NPC1 prom act	Rab9 prom act	SMN2 splice up	FLuc counter	ELG1 genotoxic
COc1ccc(C(=O)O/N=C(\N)c2ccccc2)c(OC)c1	?	3.2µM*	?	3.2µM*	1.7µM*	?
COc1cc(Nc2nc(-c3ccccc3)c3cc(C)ccc3n2)cc(OC)c1OC	?	-4%	2%	15%	17µM*	-2%
CCCn1c(SCC(O)c2ccccc2)nc2ccccc21 (centres undefined)	.	.	.	6%	0%	.
O=c1c2ccccc2nnn1Cc1ccc(Br)cc1	2%	3%	-1%	8%	-7%	8%
CC(=O)c1ccccc1OCC(O)Cn1c(CO)nc2ccccc21 (centres undefined)	.	.	.	6%	24µM*	.
CCOc1ccc(NS(=O)(=O)c2ccc3[nH]cc(C(=O)NCCOC)c(=O)c3c2)cc1	?	2.5µM*	2µM*	13µM*!	11µM*!	?
COc1ccc2ncc3c(-c4ccc(C)c(C)c4)nn(CC(=O)NC4CCCCC4)c3c2c1	.	.	.	.	5%	.
COc1ccc(/C=N\NC(=O)c2cccc(Br)c2)c(OC)c1	4%	-3%	1%	.	4%	-3%
COc1ccc(C(=O)O/N=C(\N)c2ccccn2)c(OC)c1	?	0.5µM*	0.5µM*	.	2.7µM*	1.5µM*
CCCCC(CC)CNC(=O)c1ccc2c(=O)n(CCOC)c(=O)[nH]c2c1 (centres undefined)	.	.	.	4µM*	-5%	.
CCN(Cc1ccncc1)C(=O)c1cc(COc2ccc(OC)cc2Cl)on1	?	3.2µM*	2.8µM*	.	21µM*	?
CCOc1ccc(NC(=O)CC2C(=O)N(c3ccccc3)C(=O)N2C2CCCCC2)cc1 (centres undefined)	.	.	.	-2%	1%	.
CS(=O)(=O)c1ccccc1-c1nnc(NC(=O)c2ccc3ncsc3c2)o1	17%	-3%	2%	.	3%	-9%
O=C(NNc1ncnc2ccccc12)c1cccc(Cl)c1	?	?	1.8µM*	.	2.7µM*	?
O=C(/C=C/c1ccco1)Nc1ccc(CN2CCOCC2)cc1	?	1.4µM*	2.8µM*	.	6µM*	?
Cc1ccc(Cn2nnnc2CN2CCC(c3nc4ccc(Cl)cc4[nH]3)CC2)cc1	23µM*	-6%	-7%	-58%	-1%	-38%
O=C(N/N=C/c1c(O)n(Cc2ccccc2)c(=O)c2ccccc12)c1cccnc1	?	0%	1%	-49%	?	-4%
Clc1ccc(OCc2cn3cccnc3n2)c2ncccc12	?	?	?	11µM*	?	16µM*
O=C(c1ccc(CSc2nc3ccncc3n2Cc2ccccc2F)cc1)N1CCCCCC1	.	.	.	-18%	24µM*	.
CC(C)CCNC(=O)c1ccc2nc(CCc3ccccc3)oc2c1	.	.	.	.	0%	.
COc1ccc(NC(=S)Nc2ccccc2)cc1	?	-1%	14%	-2%[9.22 µM]	-19%	3%
O=C(Nc1ccccc1C(=O)O)c1ccc(Cl)c(S(=O)(=O)N2CCOCC2)c1	0%	14%	26%	-10%	6.7µM*	-7%
